# Data published in PubChem BioAssay AID1159580 (chemical genetic matrix, 2015).
# Values joined by “and” are separate entries in the source; they are usually repeats but may differ in a detail not shown here. Identical values can stand only once. The campaign covered roughly 5,500 compounds. About 2,000 (36%) were called active. Roughly 18% stayed inconclusive and do not appear here. The list shows a part of the results. A number with no mark means an inactive call. Rule as the data show it: active = normalized growth mostly below about 0.91 (no sharp cut-off); inconclusive = no clear call, values can overlap the other calls; inactive = mostly above about 0.92.
# Experiment: chemical genetic growth profiling, strain panel (AID 1159580);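 also: tested at 20 µM; growth read once vehicle control cultures reached saturation at 30 °C; 1 = growth at the plate median or of vehicle wells; lower values mean less growth of the strain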
# Conditions: S. cerevisiae deletion strains, growth OD
smiles,measurement,setting,value
CC(C)CCCC(C)[C@H]1CCC2C3C(=O)C=C4C[C@@H](O)CC[C@]4(C)C3CC[C@@]21C (some centres not stated),normalized growth,"locus YAL013W, strain DEP1, hits give low values",1.02
same,normalized growth,"locus YAL021C, strain ccr4, hits give low values",0.974
same,normalized growth,"locus YAL026C, strain drs2, hits give low values",1.02
same,normalized growth,"locus YAL030W, strain snc1, hits give low values",0.996
same,normalized growth,"locus YBL061C, strain skt5, hits give low values",1.01
same,normalized growth,"locus YBR009C, strain hhf1, hits give low values",1.06
same,normalized growth,"locus YBR021W, strain FUR4, hits give low values",1.05
same,normalized growth,"locus YBR023C, strain chs3, hits give low values",1.01
same,normalized growth,"locus YBR171W, strain sec66, hits give low values",1
same,normalized growth,"locus YBR229C, strain ROT2, hits give low values",1.06
same,normalized growth,"locus YBR231C, strain swc5, hits give low values",1.05
same,normalized growth,"locus YBR279W, strain paf1, hits give low values",1.01
same,normalized growth,"locus YCL011C, strain gbp2, hits give low values",0.994
same,normalized growth,"locus YCL016C, strain dcc1, hits give low values",1
same,normalized growth,"locus YCL029C, strain bik1, hits give low values",1.03
same,normalized growth,"locus YCL061C, strain MRC1, hits give low values",1.01
same,normalized growth,"locus YCL069W, strain vba3, hits give low values",0.996
same,normalized growth,"locus YCR088W, strain abp1, hits give low values",0.991
same,normalized growth,"locus YDL005C, strain med2, hits give low values",0.994
same,normalized growth,"locus YDL035C, strain GPR1, hits give low values",1.04
same,normalized growth,"locus YDL040C, strain nat1, hits give low values",0.982
same,normalized growth,"locus YDL074C, strain BRE1, hits give low values",1.04
same,normalized growth,"locus YDL101C, strain DUN1, hits give low values",1.04
same,normalized growth,"locus YDL185W, strain tfp1, hits give low values",1.04
same,normalized growth,"locus YDL192W, strain arf1, hits give low values",1.06
same,normalized growth,"locus YDR001C, strain nth1, hits give low values",1.01
same,normalized growth,"locus YDR069C, strain doa4, hits give low values",1
same,normalized growth,"locus YDR101C, strain arx1, hits give low values",1.04
same,normalized growth,"locus YDR137W, strain rgp1, hits give low values",0.946
same,normalized growth,"locus YDR150W, strain NUM1, hits give low values",1.01
same,normalized growth,"locus YDR159W, strain sac3, hits give low values",1.06
same,normalized growth,"locus YDR162C, strain NBP2, hits give low values",1.07
same,normalized growth,"locus YDR195W, strain ref2",0.997
same,normalized growth,"locus YDR297W, strain sur2, hits give low values",0.996
same,normalized growth,"locus YDR318W, strain mcm21, hits give low values",1.03
same,normalized growth,"locus YDR334W, strain swr1, hits give low values",0.975
same,normalized growth,"locus YDR335W, strain msn5, hits give low values",1.01
same,normalized growth,"locus YDR388W, hits give low values",1.02
same,normalized growth,"locus YDR392W, strain spt3, hits give low values",0.968
same,normalized growth,"locus YDR502C, strain sam2, hits give low values",1.02
same,normalized growth,"locus YEL003W, strain gim4, hits give low values",0.996
same,normalized growth,"locus YEL037C, strain rad23, hits give low values",1.01
same,normalized growth,"locus YEL061C, strain CIN8 (second series), hits give low values",1
same,normalized growth,"locus YEL061C, strain CIN8, hits give low values",1.01
same,normalized growth,"locus YER015W, strain faa2, hits give low values",1.01
same,normalized growth,"locus YER016W, strain bim1, hits give low values",0.994
same,normalized growth,"locus YER110C, hits give low values",1.04
same,normalized growth,"locus YER111C, strain swi4, hits give low values",1
same,normalized growth,"locus YER155C, strain BEM2 (second series), hits give low values",1.03
same,normalized growth,"locus YER155C, strain BEM2, hits give low values",1.01
same,normalized growth,"locus YER167W, strain BCK2, hits give low values",1.03
same,normalized growth,"locus YFR010W, strain ubp6, hits give low values",1.02
same,normalized growth,"locus YGL078C, strain dbp3, hits give low values",1.04
same,normalized growth,"locus YGL086W, strain mad1, hits give low values",1.01
same,normalized growth,"locus YGL167C, strain pmr1, hits give low values",1.01
same,normalized growth,"locus YGL173C, strain kem1, hits give low values",1
same,normalized growth,"locus YGL227W, strain vid30, hits give low values",1.01
same,normalized growth,"locus YGL240W, strain doc1, hits give low values",1.13 [resistant] (active)
same,normalized growth,"locus YGL248W, strain PDE1, hits give low values",1.04
same,normalized growth,"locus YGL253W, strain hxk2, hits give low values",0.93
same,normalized growth,"locus YGR135W, strain pre9, hits give low values",1.04
same,normalized growth,"locus YGR229C, strain SMI1, hits give low values",1.08
same,normalized growth,"locus YGR252W, strain gcn5, hits give low values",1.05
same,normalized growth,"locus YHR013C, strain ard1, hits give low values",1.02
same,normalized growth,"locus YHR027C, strain rpn1, hits give low values",0.992
same,normalized growth,"locus YHR030C, strain SLT2, hits give low values",1.01 and 0.966
same,normalized growth,"locus YHR079C, strain IRE1 (second series), hits give low values",1.02
same,normalized growth,"locus YHR079C, strain IRE1, hits give low values",1.01
same,normalized growth,"locus YHR094C, strain hxt1, hits give low values",1.04
same,normalized growth,"locus YHR129C, strain ARP1, hits give low values",1.03
same,normalized growth,"locus YHR142W, strain chs7, hits give low values",0.918
same,normalized growth,"locus YHR200W, strain rpn10, hits give low values",1
same,normalized growth,"locus YIL066C, strain RNR3, hits give low values",1.04
same,normalized growth,"locus YIL073C, strain SPO22, hits give low values",1.28
same,normalized growth,"locus YIL125W, strain kgd1, hits give low values",1.02
same,normalized growth,"locus YIR030C, strain dcg1, hits give low values",1.04
same,normalized growth,"locus YJL092W, strain hpr5, hits give low values",0.996
same,normalized growth,"locus YJL095W, strain BCK1 (second series), hits give low values",0.998
same,normalized growth,"locus YJL095W, strain BCK1, hits give low values",1.05 and 0.966
same,normalized growth,"locus YJL115W, strain asf1, hits give low values",1.01
same,normalized growth,"locus YJL129C, strain trk1, hits give low values",0.958
same,normalized growth,"locus YJL134W, strain LCB3, hits give low values",1.01
same,normalized growth,"locus YJL154C, strain vps35, hits give low values",1.01
same,normalized growth,"locus YJL164C, strain tpk1, hits give low values",0.966
same,normalized growth,"locus YJL166W, strain qcr8, hits give low values",1
same,normalized growth,"locus YJL168C, strain set2, hits give low values",1.03
same,normalized growth,"locus YJL187C, strain SWE1 (second series), hits give low values",1.04
